# Shown are actives, neighbours in structure and some others; about 2.9% of the full set was active somewhere.
# H9c2 protect = myocardial damage modulation in H9c2 cells; H9c2 cardiomyocytes, H2O2 injury protection, ATPLite, 2 h; protection from H2O2 cell death, % at 20 µM; 0.63% of 360,000 active;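 active = compounds giving at least 50% protection of heart cells from peroxide-induced death in the single-dose screen, raw or plate-pattern-corrected value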;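 note: 0% = DMSO wells with peroxide and 100% = DMSO wells without peroxide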
# HGIII-sPLA2 inh = Inhibits HGIII-sPLA2 liposome hydrolysis, primary screen | Q9NZ20 | QFRET BODIPY PC-A2 liposome hydrolysis, fluorescence | inhibition, % at 12.2 µM | 0.56% of 370,000 active | AID 743126;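 active = inhibition above mean plus 3 SD of compounds lying within the high and low control bounds, cut at about 19% in these data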;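 note: 0% = median of test compound wells and 100% = no enzyme DMSO wells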
# DAGLB inh = diacylglycerol lipase beta (human) inhibition; inhibition, % at 5.17 µM; HEK293T DAGLB membrane lysate, EnzChek fluorogenic substrate; Q8NCG7; 0.059% of 340,000 active; in the data active = inhibition above about 34%;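 note: 0% = enzyme with vehicle and 100% = wells lacking enzyme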
# ABHD5 PLIN5 PPI = inhibitors of human ABHD5-perilipin-5 interaction; 0.78% of 360,000 active; inhibition, % at 4 µM; Q00G26+Q8WTS1; Split G. princeps luciferase complementation, luminescence, 4 h;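 active = inhibition above the mean inhibition across every tested compound plus 3 SD, cut at about 22% in these data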;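 note: 0% = DMSO only wells and the 100% control is not disclosed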
# Rtt109 HAT inh = inhibitors of Candida albicans Rtt109/Vps75 histone acetyltransferase; Q5AAJ8; 0.16% of 330,000 active; AID 540336; inhibition, % at 34.9 µM; purified Rtt109/Vps75, ThioGlo CoA-SH fluorescence, 4 h;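 active = inhibition of at least 50% in every replicate; inconclusive = best replicate reaches 50% inhibition but some replicates fall short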
# Target sequence (Q5AAJ8 whole entry, looked up): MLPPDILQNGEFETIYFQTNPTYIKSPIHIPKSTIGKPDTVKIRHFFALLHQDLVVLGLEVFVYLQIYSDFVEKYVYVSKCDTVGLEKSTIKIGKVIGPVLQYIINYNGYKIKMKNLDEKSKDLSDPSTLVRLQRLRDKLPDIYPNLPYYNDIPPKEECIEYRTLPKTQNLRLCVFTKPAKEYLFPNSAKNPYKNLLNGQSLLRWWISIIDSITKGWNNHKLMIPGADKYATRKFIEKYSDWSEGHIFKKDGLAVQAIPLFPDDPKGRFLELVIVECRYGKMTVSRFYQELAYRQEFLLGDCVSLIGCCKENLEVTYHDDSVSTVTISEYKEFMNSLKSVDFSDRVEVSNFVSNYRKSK
# Myeloid diff 2 = promotes myeloid progenitor differentiation; ER-HoxA9 myeloid progenitors, lysozyme-GFP differentiation, flow cytometry; calls only at 10 µM; 1% of 360,000 active; AID 624256;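 active = normalized GFP-positive differentiation at or above the plate's own cutoff, the solvent-only control mean plus 3 SD; inconclusive = no clear call, values can overlap the other calls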;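 note: cells exposed to compound for four days before flow analysis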
# hGIII sPLA2 conf = human GIII-sPLA2 inhibition, confirmation; recombinant hGIII-sPLA2, BODIPY PC-A2 QFRET fluorescence; inhibition, % at 12.2 µM; AID 743280; 34% of 2,000 active; shares compounds with HGIII-sPLA2 inh;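 active = mean inhibition across triplicates above the hit cutoff set in the earlier primary screen, cut at about 19% in these data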;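 note: 0% = enzyme with DMSO and 100% = DMSO wells lacking enzyme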
# BODIPY interf = optically interferes with 535nm fluorescence in sPLA2 counter-screen. shares compounds with HGIII-sPLA2 inh. BODIPY FL product fluorescence interference, QFRET. inhibition, % at 12.2 µM. 8.5% of 2,000 active. AID 743282;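 active = average inhibition above the solvent-only control mean plus 3 SD, cut at about 6% in these data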;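 note: 0% = DMSO with substrate plus product and 100% = DMSO with substrate alone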
# BODIPY interf DR = interferes with 535nm fluorescence in dose response counter-screen; shares compounds with HGIII-sPLA2 inh; BODIPY FL product fluorescence interference, cell-free; IC50, µM; 240 tested, under 10 active; AID 743455;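 active = IC50 at or below 10 µM; inactive = IC50 above 10 µM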
# The depositor's hits bear a star; i = inactive; ? = inconclusive; . = no result given; ! = a repeat was not active.
SMILES,H9c2 protect,HGIII-sPLA2 inh,DAGLB inh,ABHD5 PLIN5 PPI,Rtt109 HAT inh,Myeloid diff 2,hGIII sPLA2 conf,BODIPY interf,others
O=C(Cc1n[nH]c(=O)c2ccccc12)OCC(=O)c1ccc(F)cc1,42,-2,-2,11,4,i,.,.,
COc1cc(O)c2c(=O)c3c(O)ccc(O)c3oc2c1,-3,22*,7,7,4,i,7,-3,
COc1ccc(CCNC(=O)C(=O)NCc2cccs2)cc1OC,-4,3,-3,-5,-8,i,.,.,
CCNc1nc(NCC)nc(OCCOC(=O)Nc2ccccc2)n1,0,19*,-2,7,-2,i,-5,-6,
Cc1cc(/C=C2\NC(=O)NC2=O)c(C)n1-c1ccc(N2CCOCC2)cc1,7,-6,4,9,-1,i,.,.,
Cc1nn(CC2CC2)c(=O)n1-c1ccc(F)cc1,2,2,1,4,2,i,.,.,
CC(C)N=C1NN=C(c2cccs2)C(CC(=O)O)S1 (stereo unspecified),2,20*,0,-22,38,i,1,-5,
COc1ccc(/C=N/NC(=S)NCc2ccccc2)cc1OC,7,24*,-6,7,3,i,14,-5,
COc1ccc(S(=O)(=O)N2CCCCC2)cc1NC(=O)c1ccc([N+](=O)[O-])o1,-24,-1,0,0,-6,i,.,.,
Cc1cc(=O)oc(C)c1C(=O)Nc1ccccc1F,0,26*,-1,4,0,i,1,-8,
COc1ccc(C(C(=O)Nc2ccc3c(c2)OCCO3)n2c(=O)c(-c3cc4ccccc4[nH]3)nc3ccccc32)cc1 (stereo unspecified),.,-3,.,18,.,i,.,.,
C[C@H](CO)N1C[C@H](C)[C@@H](CN(C)C(=O)Nc2ccc(C(F)(F)F)cc2)Oc2ccc(NS(=O)(=O)c3ccc(F)cc3)cc2C1=O,0,-40,-2,8,6,i,.,.,
FC(F)(F)c1cnc(NNC(=S)Nc2cccnc2)c(Cl)c1,20,20*,4,-7,-6,i,33*,1,BODIPY interf DR=>122
C=CCN1C(=O)/C(=C2/Sc3ccc(OC)cc3N2C)SC1=Nc1ccccc1,-1,94*,-1,6,2,i,4,-4,
Cc1ccc(/C(O)=C/C(=O)C(=O)NNC(=O)C(O)(c2ccccc2)c2ccccc2)cc1,27,2,13,-4,.,i,.,.,
Cc1cc([N+](=O)[O-])ccc1NC(=O)CSc1nncn1-c1ccccn1,16,3,-1,-2,-6,i,.,.,
COC(=O)c1cc(CSC(=N)N)ccc1OCCC(C)C,-5,21*,0,3,13,i,29*,-13,
CCc1ccc2[nH]c(=O)c(C(c3nnnn3CC3CCCO3)N3CCCc4ccccc43)cc2c1 (stereo unspecified),7,-9,3,-5,0,i,.,.,
CCOC(=O)c1c(NC(=O)c2ccccc2N(C)S(=O)(=O)c2ccccc2)sc2c1CCCC2,-14,1,-9,-3,-5,.,.,.,
COc1ccc2c(c1OC)C(=O)N(c1ccc(C)c(C)c1)C2=O,0,2,-3,2,-6,i,.,.,
CC(C)C(=O)N1CC[C@H]2[C@H](CCCN2Cc2ccc(F)cc2)C1,.,22*,.,.,.,.,-4,-9,
CCSC1=NCCN1S(=O)(=O)c1ccc(Cl)cc1,-1,22*,-1,-6,1,i,6,-6,
O=C(COC(=O)/C=C/c1ccccc1)Nc1ccc2c(c1)OCCO2,-6,-3,-6,12,4,i,.,.,
O=C(NNC(=S)Nc1ccc(Cl)cc1)c1ccccc1,4,19*,-2,4,4,i,39*,3,BODIPY interf DR=>122
Cc1ccc(C(C)NC(=S)NC2CCCCC2)cc1C (stereo unspecified),-2,20*,-5,-1,3,i,11,-4,
SMILES,H9c2 protect,HGIII-sPLA2 inh,DAGLB inh,ABHD5 PLIN5 PPI,Rtt109 HAT inh,Myeloid diff 2,hGIII sPLA2 conf,BODIPY interf,others
Cc1ccc(Nc2ncccc2C(=O)NCc2cccs2)c(C)c1,-9,-3,-2,-8,0,i,.,.,
CC1(C)C(C(N)=O)C(=O)NC(=O)C1C(N)=O (stereo unspecified),3,5,1,-2,.,i,.,.,
COc1ccc(/C=C/c2c([N+](=O)[O-])c(=O)n(C)c(=O)n2C)cc1OC,0,2,-4,-6,2,i,.,.,
COc1cc(OC)cc(-c2oc(=O)c3cc(OC)c(OC)cc3c2C#CCCO)c1,24,1,-5,0,-2,i,.,.,
CC(C)C[C@H](NC(=O)c1[nH]cnc1C(=O)N[C@@H](C)C(=O)OC(C)(C)C)C(=O)OC(C)(C)C,3,23*,-7,-6,23,i,-10,-30,
CCOC(=O)c1c(C)nc2sc3c(=O)n(-c4ccc(OC)cc4)nnc3c2c1-c1ccc(OC)cc1,20,3,-9,-4,16,.,.,.,
COc1ccc(NS(=O)(=O)c2cc(N)ccc2N2CCCC2)cc1,-3,21*,11,-2,-1,i,8,3,
O=C(CCc1nc2ccccc2c(=O)[nH]1)Nc1nnc(SCc2ccccc2)s1,-1,10,4,-5,1,i,.,.,
CN1/C(=C/C(=O)COC(=O)CN2C(=O)C3CC=CCC3C2=O)C(C)(C)c2ccccc21 (stereo unspecified),-14,-3,-4,0,10,i,.,.,
CC1(NC(=S)NCCO)CCS(=O)(=O)C1 (stereo unspecified),6,20*,0,6,6,i,0,-8,
O=C(NCc1ccccc1)c1ccc(NC(=O)c2ccco2)cc1,-3,2,-3,-3,-2,i,.,.,
O=C1NC(=S)NC1=Cc1ccccc1O,-3,22*,2,2,18,i,8,1,
COc1ncnc2c1sc1nc(-c3ccccc3)c3c(c12)CCCC3,-10,1,0,4,3,i,.,.,
CC(=O)c1cccc(NC(=O)/C(=C/c2ccco2)NC(=O)c2ccco2)c1,2,-4,0,2,-7,i,.,.,
Oc1c(C(Nc2ccccn2)c2cccnc2)cc(Cl)c2cccnc12 (stereo unspecified),37,22*,8,6,-6,i,22*,-12,
O=C(OCc1cnc(Cl)s1)c1cccc(Cl)c1Cl,-4,5,-10,-8,6,i,.,.,
N#CC1=C(N)Oc2cc(N)ccc2C1c1ccsc1 (stereo unspecified),3,-1,-2,-3,-7,i,.,.,
Cn1c(=O)c2ccccc2n(Cc2ccccc2F)c1=O,-2,-2,-1,6,7,i,.,.,

# High-throughput results (PubChem BioAssay)
